Measured values as given in PubChem BioAssay (NCI).
This is part of a sample that, as a whole, favours compounds with a hit. Of some 79,000 tested, about 15% had one in any assay. A number with no mark means an inactive call. The source made the active and inactive calls. No stated cut-off is given here; in the data, active means growth inhibition above about 70%; inactive means the rest.

Legend:
[1] = NCI Yeast Anticancer Drug Screen. Data for the rad50 strain (AID 155);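 further: 0% = growth of vehicle-only cultures of the same strain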; settings: S. cerevisiae rad50 strain growth inhibition, active compounds read high
How it was run: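 A DNA repair-deficient yeast mutant serves as the test organism; compound-induced growth inhibition is calculated against vehicle-treated cells.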

[2] = NCI Yeast Anticancer Drug Screen. Data for the mec2-1 strain (AID 157); settings: S. cerevisiae mec2-1 strain, active compounds read high
How it was run: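 Growth inhibition is read against vehicle-treated controls after compound exposure of the mec2-1 yeast strain, which is defective in DNA damage repair or cell cycle control.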

[3] = NCI Yeast Anticancer Drug Screen. Data for the sgs1 mgt1 strain (AID 161);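 further: 0% = growth of cultures given vehicle only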; settings: S. cerevisiae sgs1 mgt1 strain, active compounds read high
How it was run: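 Percent growth inhibition was derived by comparing compound-exposed mutant yeast with vehicle-exposed cultures. The strain carries alterations in DNA damage repair.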

[4] = NCI Yeast Anticancer Drug Screen. Data for the cln2 rad14 strain (AID 165);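 further: 0% = growth equal to vehicle treated cultures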; settings: S. cerevisiae cln2 rad14 strain, active compounds read high
How it was run: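 Growth inhibition, relative to vehicle-treated controls, is the read-out. The test organism is a yeast strain with defined genetic alterations, cln2 rad14.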

[5] = NCI Yeast Anticancer Drug Screen. Data for the bub3 strain (AID 167); settings: S. cerevisiae bub3 mutant strain, active compounds read high
How it was run: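 Inhibition values come from growth of compound-treated mutant yeast normalised to vehicle-treated controls.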

[6] = NCI Yeast Anticancer Drug Screen. Data for the mlh1 rad18 strain (AID 175); settings: S. cerevisiae mlh1 rad18 strain growth inhibition, active compounds read high
How it was run: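 Cells of a genetically altered yeast strain, deficient in DNA damage repair, were treated with compound. Their growth was then compared with that of vehicle-treated cultures to give inhibition.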

[7] = at 5.0 µM (retest, dose inferred, filed as 0.5)
[8] = at 50.0 µM (retest, dose inferred, filed as 5.0)

| SMILES | growth inhibition [1, 7] | growth inhibition [1, 8] | growth inhibition ([1]; at 50.0 µM) | growth inhibition [2, 7] | growth inhibition [2, 8] | growth inhibition ([2]; at 50.0 µM) | growth inhibition [3, 7] | growth inhibition [3, 8] | growth inhibition ([3]; at 50.0 µM) | growth inhibition [4, 7] | growth inhibition [4, 8] | growth inhibition ([4]; at 50.0 µM) | growth inhibition [5, 7] | growth inhibition [5, 8] | growth inhibition ([5]; at 50.0 µM) | growth inhibition [6, 7] | growth inhibition [6, 8] | growth inhibition ([6]; at 50.0 µM) |
| --- | --- | --- | --- | --- | --- | --- | --- | --- | --- | --- | --- | --- | --- | --- | --- | --- | --- | --- |
| NC(c1ccccc1)P(=O)(OCc1ccc([N+](=O)[O-])cc1)OCc1ccc([N+](=O)[O-])cc1 (stereo not given) | 15% | 15% | 57.2% | -4% | -4% | 33.6% | -3% | -3% | 72.3% (active) | 11% | 11% | 35.6% | 6% | 6% | 36.9% | 14% | 14% | 33.4% |
| COc1cccc2c1N[S@](=O)S2 | -12% | 95% (active) | 86.9% (active) | -12% | 94% (active) | 90.2% (active) | 1% | 68% | 77.9% (active) | -2% | 33% | 30% | 1% | 95% (active) | 95.5% (active) | -11% | 77% (active) | 69.9% |
| C=C(C)C1CC/C(C)=C/CCC2(C)OC2CC/C(CO)=C\C1O (stereo not given) | 52% | 89% (active) | 91.1% (active) | 80% (active) | 96% (active) | 93% (active) | 41% | 95% (active) | 93% (active) | 48% | 85% (active) | 91.7% (active) | 90% (active) | 94% (active) | 91.8% (active) | 87% (active) | 96% (active) | 91.5% (active) |
| Cc1c(N=Nc2cccc(F)c2)c(-c2ccccc2)nn1C(N)=S | 14% | 97% (active) | 99.2% (active) | 1% | 98% (active) | 99.4% (active) | 3% | 99% (active) | 99.4% (active) | -5% | 96% (active) | 99.1% (active) | 1% | 97% (active) | 99.5% (active) | 0% | 98% (active) | 99.2% (active) |
| Nc1nnc2nc(CC(=O)c3ccc([N+](=O)[O-])cc3)c(CC(=O)c3ccc([N+](=O)[O-])cc3)nn12 | 6% | -3% | 3.7% | 15% | 15% | 19.2% | 6% | 2% | 11.8% | 4% | 4% | 43.1% | 6% | 1% | 0.8% | 4% | 26% | 3.05% |
| COC(=O)/C=C(\C)Nc1ccc(Cc2ccc(Br)cc2)cc1 | -4% | 98% (active) | 97.5% (active) | -13% | 99% (active) | 96.8% (active) | -8% | 99% (active) | 97.8% (active) | 0% | 99% (active) | 92.9% (active) | -5% | 98% (active) | 94% (active) | -4% | 99% (active) | 98% (active) |
| NCC(=O)N/N=C/c1ccc([N+](=O)[O-])o1 | 10% | 24% | 5.1% | 4% | 17% | 44.3% | 0% | 15% | 73.2% (active) | -1% | 5% | 27.6% | 2% | 11% | 37.2% | 8% | 30% | 20.4% |
| CC1=C(C(=O)Nc2ccccc2)C(c2ccc(Cl)c(Cl)c2)C(C(=O)Nc2ccccc2)=C(C)N1 | 26% | 26% | 89% (active) | 21% | 21% | 92.8% (active) | 29% | 29% | 91.1% (active) | 8% | 8% | 91% (active) | 1% | 1% | 91.5% (active) | 25% | 25% | 90.6% (active) |
| ClC1=C(Cl)C(Cl)(Cl)C(Cl)(Cl)C1(Cl)Cl | 55% | 7% | 99.7% (active) | 49% | 99% (active) | 99.5% (active) | 59% | 62% | 99.7% (active) | 31% | 98% (active) | 98% (active) | 41% | 98% (active) | 99.4% (active) | 84% (active) | 99% (active) | 99.2% (active) |
| Cc1ccnc2[nH]c3ccccc3c(=O)c12 | 29% | 98% (active) | 81.5% (active) | 38% | 98% (active) | 69.5% | 18% | 96% (active) | 65.5% | 30% | 96% (active) | 21.4% | 15% | 96% (active) | 65.2% | 36% | 99% (active) | 77.7% (active) |
